Assay in all cases: yeast three-hybrid, YBZ-1, SC-Leu-His + 0.5 mM 3-AT, 4 days
What all share (conditions): tags: N-Gal4 AD-HA kept; label: inside an RPR1-promoter hybrid RNA with tandem MS2 sites; ssRNA

One test addresses PUM1 PUF domain R2-LWR (Homo sapiens, UniProt Q14671 828-1176, N899L;Y900W;Q903R). A digest of the protocol:
(§1)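 Pumilio-1 PUF domain libraries, randomized at the three base-contacting residues of each repeat, were co-expressed with matching RNA elements from a centromeric plasmid in strain YBZ-1, which carries a LexA–MS2 coat fusion and a HIS3 reporter. Transformants grew for four days on SC-Leu (input) or on SC-Leu-His + 0.5 mM 3-AT (selection), and the repeat regions were PCR-amplified and Illumina-sequenced. The interaction score is the log change in variant frequency from input to selection. That logarithm is base 2, with a pseudocount of 1 where a variant was absent.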

In a further test the target is PUM1 PUF domain R8-PFQ (Homo sapiens, UniProt Q14671 828-1176, N1122P;Y1123F). In outline:
as §1

For another test, the target named is PUM1 PUF domain R8-RRP (Homo sapiens, UniProt Q14671 828-1176, N1122R;Y1123R;Q1126P). In outline:
as §1

Another test deals with T1, PUM1 PUF domain R6-TFD (Homo sapiens, UniProt Q14671 828-1176, N1043T;Y1044F;Q1047D).
T1 sequence: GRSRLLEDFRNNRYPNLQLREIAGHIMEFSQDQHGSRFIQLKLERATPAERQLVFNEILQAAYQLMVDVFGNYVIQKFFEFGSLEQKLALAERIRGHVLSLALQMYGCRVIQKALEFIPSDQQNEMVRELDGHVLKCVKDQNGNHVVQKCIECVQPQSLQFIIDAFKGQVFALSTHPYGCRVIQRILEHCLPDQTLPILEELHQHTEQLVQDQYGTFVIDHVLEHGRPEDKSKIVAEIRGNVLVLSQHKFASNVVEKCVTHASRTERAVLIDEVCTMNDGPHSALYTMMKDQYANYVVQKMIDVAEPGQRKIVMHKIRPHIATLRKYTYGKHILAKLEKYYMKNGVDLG
A digest of the protocol:
as §1

A further test deals with T2, PUM1 PUF domain R6-CWG (Homo sapiens, UniProt Q14671 828-1176, N1043C;Y1044W;Q1047G).
T2 sequence: T1 sequence with T216C, F217W, D220G
A digest of the protocol:
as §1

In a further test the target is PUM1 PUF domain R4-WAR (Homo sapiens, UniProt Q14671 828-1176, N971W;H972A;Q975R). In outline:
as §1

For another test, the target named is PUM1 PUF domain R1-KMC (Homo sapiens, UniProt Q14671 828-1176, S863K;R864M;Q867C). In outline:
as §1

The next test concerns the target PUM1 PUF domain R1-GRN (Homo sapiens, UniProt Q14671 828-1176, S863G;Q867N). A digest of the protocol:
as §1

The target of the next test is PUM1 PUF domain R1-KDL (Homo sapiens, UniProt Q14671 828-1176, S863K;R864D;Q867L). In outline: as §1
In the next test the target is PUM1 PUF domain R1-QGR (Homo sapiens, UniProt Q14671 828-1176, S863Q;R864G;Q867R). In outline: as §1
In another test the target is PUM1 PUF domain R3-WCM (Homo sapiens, UniProt Q14671 828-1176, C935W;R936C;Q939M). In outline:
as §1

For the next test, the target named is PUM1 PUF domain R3-GYD (Homo sapiens, UniProt Q14671 828-1176, C935G;R936Y;Q939D). A digest of the protocol: as §1
The target in a further test is PUM1 PUF domain R5-CAR (Homo sapiens, UniProt Q14671 828-1176, R1008A;Q1011R). In outline:
as §1

A further test has as its target PUM1 PUF domain R5-RKQ (Homo sapiens, UniProt Q14671 828-1176, C1007R;R1008K). In outline:
as §1

The target of the next test is PUM1 PUF domain R5-FRV (Homo sapiens, UniProt Q14671 828-1176, C1007F;Q1011V). In outline:
as §1

Another test has as its target PUM1 PUF domain R5-RNS (Homo sapiens, UniProt Q14671 828-1176, C1007R;R1008N;Q1011S). A digest of the protocol:
as §1

The next test concerns the target PUM1 PUF domain R3-RRM (Homo sapiens, UniProt Q14671 828-1176, C935R;Q939M). A digest of the protocol:
as §1

A further test concerns the target PUM1 PUF domain R1-HGR (Homo sapiens, UniProt Q14671 828-1176, S863H;R864G;Q867R). A digest of the protocol:
as §1

In the next test the target is PUM1 PUF domain R2-KIG (Homo sapiens, UniProt Q14671 828-1176, N899K;Y900I;Q903G). A digest of the protocol: as §1
The next test concerns the target PUM1 PUF domain R5-NGC (Homo sapiens, UniProt Q14671 828-1176, C1007N;R1008G;Q1011C). A digest of the protocol: as §1

Data on 15 sequences can be found in publication PMC8384837, “Expanding the binding specificity for RNA recognition by a PUF domain”.

Substitutions are numbered along the chain they refer to.

As to “GGCUAGAACUAGUGGAUCCCCCGGCGCCCGGCGGCUCGAGCCCGGGUAAGUGUAAAAAGUCUGCAUGCCGCCGGGCGCCAUGCCUGCAGGUCGACUCUAGAAAACAUG”, in the test with PUM1 PUF domain R2-LWR, the binding signal was 3.68 log2 enrichment (interaction score). On to “GGCUAGAACUAGUGGAUCCCCCGGCGCCCGGCGGCUCGAGCCCGGGUAAGCGUAAAUAGUCUGCAUGCCGCCGGGCGCCAUGCCUGCAGGUCGACUCUAGAAAACAUG”, for which the binding signal with PUM1 PUF domain R8-PFQ is 3.59 log2 enrichment (interaction score); with PUM1 PUF domain R8-RRP it was 4.45 log2 enrichment (interaction score). In the case of “GGCUAGAACUAGUGGAUCCCCCGGCGCCCGGCGGCUCGAGCCCGGGUAAGUGGAAAUAGUCUGCAUGCCGCCGGGCGCCAUGCCUGCAGGUCGACUCUAGAAAACAUG”, in the test with PUM1 PUF domain R6-TFD, the binding signal was 4.99 log2 enrichment (interaction score). In the case of “GGCUAGAACUAGUGGAUCCCCCGGCGCCCGGCGGCUCGAGCCCGGGUAAGUGUAAAUAGUCUGCAUGCCGCCGGGCGCCAUGCCUGCAGGUCGACUCUAGAAAACAUG”, the binding signal with PUM1 PUF domain R8-PFQ was 2.66 log2 enrichment (interaction score); with PUM1 PUF domain R6-CWG, 3.03 log2 enrichment (interaction score); in the test with PUM1 PUF domain R4-WAR, 1.01 log2 enrichment (interaction score); with PUM1 PUF domain R8-RRP it was 2.63 log2 enrichment (interaction score). For “GGCUAGAACUAGUGGAUCCCCCGGCGCCCGGCGGCUCGAGCCCGGGUAAGUGUAAAUGGUCUGCAUGCCGCCGGGCGCCAUGCCUGCAGGUCGACUCUAGAAAACAUG”, the binding signal with PUM1 PUF domain R1-KMC was 3.4 log2 enrichment (interaction score); in the test with PUM1 PUF domain R1-GRN, 1.19 log2 enrichment (interaction score). Turning to “GGCUAGAACUAGUGGAUCCCCCGGCGCCCGGCGGCUCGAGCCCGGGUAAGUGUAAAUCGUCUGCAUGCCGCCGGGCGCCAUGCCUGCAGGUCGACUCUAGAAAACAUG”, the binding signal with PUM1 PUF domain R1-KDL is 0.72 log2 enrichment (interaction score); with PUM1 PUF domain R1-QGR it was 2.69 log2 enrichment (interaction score); in the test with PUM1 PUF domain R1-GRN it was 3.33 log2 enrichment (interaction score).

Take “GGCUAGAACUAGUGGAUCCCCCGGCGCCCGGCGGCUCGAGCCCGGGUAAGUGUAAGUAGUCUGCAUGCCGCCGGGCGCCAUGCCUGCAGGUCGACUCUAGAAAACAUG”: the binding signal with PUM1 PUF domain R3-WCM was 4.19 log2 enrichment (interaction score); in the test with PUM1 PUF domain R3-GYD, 5.08 log2 enrichment (interaction score). For the sequence “GGCUAGAACUAGUGGAUCCCCCGGCGCCCGGCGGCUCGAGCCCGGGUAAGUGUCAAUAGUCUGCAUGCCGCCGGGCGCCAUGCCUGCAGGUCGACUCUAGAAAACAUG”, the binding signal is 4.28 log2 enrichment (interaction score) in the test with PUM1 PUF domain R5-CAR, 3.43 log2 enrichment (interaction score) with PUM1 PUF domain R5-RKQ, 1.98 log2 enrichment (interaction score) with PUM1 PUF domain R5-FRV and 3.43 log2 enrichment (interaction score) with PUM1 PUF domain R5-RNS.

For “GGCUAGAACUAGUGGAUCCCCCGGCGCCCGGCGGCUCGAGCCCGGGUAAGUGAAAAUAGUCUGCAUGCCGCCGGGCGCCAUGCCUGCAGGUCGACUCUAGAAAACAUG”, the binding signal with PUM1 PUF domain R6-CWG is 4.54 log2 enrichment (interaction score). As to “GGCUAGAACUAGUGGAUCCCCCGGCGCCCGGCGGCUCGAGCCCGGGUAAGUGUAAUUAGUCUGCAUGCCGCCGGGCGCCAUGCCUGCAGGUCGACUCUAGAAAACAUG”, the binding signal in the test with PUM1 PUF domain R3-RRM was 3.06 log2 enrichment (interaction score). Consider “GGCUAGAACUAGUGGAUCCCCCGGCGCCCGGCGGCUCGAGCCCGGGUAAGUGUACAUAGUCUGCAUGCCGCCGGGCGCCAUGCCUGCAGGUCGACUCUAGAAAACAUG”, for which the binding signal with PUM1 PUF domain R4-WAR is 3.19 log2 enrichment (interaction score).

For the sequence “GGCUAGAACUAGUGGAUCCCCCGGCGCCCGGCGGCUCGAGCCCGGGUAAGUGUUAAUAGUCUGCAUGCCGCCGGGCGCCAUGCCUGCAGGUCGACUCUAGAAAACAUG”, the values for the binding signal in the test with PUM1 PUF domain R5-FRV and in the test with PUM1 PUF domain R5-RNS were 2.68 log2 enrichment (interaction score) and 4.14 log2 enrichment (interaction score), respectively. For the sequence “GGCUAGAACUAGUGGAUCCCCCGGCGCCCGGCGGCUCGAGCCCGGGUAAGUGUAAAUUGUCUGCAUGCCGCCGGGCGCCAUGCCUGCAGGUCGACUCUAGAAAACAUG”, the binding signal with PUM1 PUF domain R1-HGR is 2.93 log2 enrichment (interaction score); in the test with PUM1 PUF domain R1-KDL, 3.53 log2 enrichment (interaction score). Consider “GGCUAGAACUAGUGGAUCCCCCGGCGCCCGGCGGCUCGAGCCCGGGUAAGUGUAAAGAGUCUGCAUGCCGCCGGGCGCCAUGCCUGCAGGUCGACUCUAGAAAACAUG”, for which the binding signal with PUM1 PUF domain R2-KIG is 3.17 log2 enrichment (interaction score); with PUM1 PUF domain R2-LWR it was 1.92 log2 enrichment (interaction score). On to “GGCUAGAACUAGUGGAUCCCCCGGCGCCCGGCGGCUCGAGCCCGGGUAAGUGUGAAUAGUCUGCAUGCCGCCGGGCGCCAUGCCUGCAGGUCGACUCUAGAAAACAUG”, for which, in the test with PUM1 PUF domain R5-NGC, the binding signal is 3.12 log2 enrichment (interaction score).
